Experimental data published in PubChem BioAssay (NCI).
About 83,000 compounds went through this panel and 20% of them were active in at least one assay; those are over-represented in the sample as a whole.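 Activity criterion: percent growth below 10, measured after cells in 96-well plates were exposed to a single compound concentration for 48 hours.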 Values without a mark were called inactive. Calls of active or inactive are those of the source.

The compounds below were run on NCI-H23 lung (assay: NCI-60 one-dose screen, 48 h (100 = growth as untreated, 0 = no growth, -100 = all killed)). Settings: 10 µM.
In the case of `Oc1[nH]c2ccc(Cl)cc2c1/C=c1/ccc2c(c1)N=C(c1cc(F)cc(F)c1)N=2`, the growth is reported as 64%. Compound `COc1ccc2c(c1)C(=O)c1c-2c(=O)n(CCCN(C)C)c2cc(OC)c(OC)cc12` has a growth of 48.8%. With `CCCCCCCCCCCCCCCCN(C(C)c1ccccc1)S(=O)(=O)c1ccc(OC)c(N)c1` (stereo not drawn) the growth was 93.7%. `COc1ccc2c(c1)C(=O)c1c-2c(OCCN(C)C)nc2ccccc12` was tested, and the growth was 41.5%. In the case of `CO/N=C(/C(=O)NC1C(=O)N2C(C(=O)O)=C(COC(N)=O)CSC12)c1ccco1` (stereo not drawn), the growth is reported as 107%. Compound `CC/C(=C(/c1ccc(OCCN(C)C)cc1)c1ccc(OC(=O)CCC(=O)c2c(C)[nH]c(/C=C3\N=C(c4ccc[nH]4)C=C3OC)c2C)cc1)c1ccccc1` has a growth of 52.3%. In the case of `COc1ccc2c(c1)O/C(=C\c1ncc([N+](=O)[O-])n1C)C2=O`, the growth is reported as -7.25% (active). `COc1ccc(/C=C2/CN(C(=O)c3ccccc3F)C/C(=C\c3ccc(OC)cc3)C2=O)cc1` was tested, and the growth was 73.6%. `O=C(Nc1cccc(-n2cc(-c3ccncc3)c(-c3cc(O)cc(Cl)c3)n2)c1)c1ccc(N2CCOCC2)c(C(F)(F)F)c1` gave a growth of 15.4%. `COc1ccc(/C=C2/CN(CCC#N)C/C(=C\c3ccc(OC)cc3)C2=O)cc1` was tested, and the growth was 31.1%. With `Nc1ncn([C@@H]2O[C@H](CO)[C@@H](O)[C@H]2O)c(=O)n1` the growth was 37.2%. In the case of `COc1cccc(C(=O)Nc2ccc(CN3CCc4nc5cc(OC)c(OC)cc5cc43)cc2)c1`, the growth is reported as 56.9%. `CC(C)=CCc1cc(O)cc2c1OC(C=C(C)C)C1=C2C(=O)C2=C(C1=O)S(=O)(=O)CCN2` (stereo not drawn) was tested, and the growth was 28.6%. `N=C(N)c1ccc(-c2ccc(-c3ccccc3)o2)nc1` was tested, and the growth was 101%. For `COc1ccc2nc3cc(Cl)ccc3c(NCCNCC(C)O)c2c1` (stereo not drawn), the growth was 42.8%. With `N#CCCN1C/C(=C/c2ccc(Br)cc2)C(=O)/C(=C/c2ccc(Br)cc2)C1` the growth was -30.8% (active). Compound `O=C(Nc1ccncc1)C(=O)c1cn(S(=O)(=O)c2cccc3ccccc23)c2ccccc12` has a growth of 62.1%. Work on `CCn1cc(C(=O)O)c(=O)c2cnc(N3CCCC3)nc21` yielded a growth of 105%. Compound `Cc1ccc(NC(=O)Nc2c(Cl)cccc2Cl)cn1` has a growth of 109%. `Cc1ccc(NC(=O)CSc2nc3ccccc3c(=O)n2CCc2ccccc2)c(C(=O)O)c1` showed a growth of 101%. With `O=C(Nc1ccccc1)Nc1cccc(-n2cc(-c3ccncc3)c(-c3ccc(O)c(Cl)c3)n2)c1` the growth was 74.2%. `COc1ccc(-c2nc(-c3nc4ccc(OC)cc4[nH]3)cc3c2[nH]c2ccccc23)cc1` was tested, and the growth was 55%. Work on `COc1ccc(-c2nc(-c3nc4cc(Cl)c(Cl)cc4[nH]3)c3ccccn23)cc1` yielded a growth of 67.5%. In the case of `COc1ccc(/C=C2/CN(C(=O)c3ccc(C)cc3)C/C(=C\c3ccc(OC)cc3)C2=O)cc1`, the growth is reported as 87.6%. `COc1cc(-c2cc(/C=C/C(=O)c3ccc(F)c(F)c3)[nH]n2)cc(OC)c1OC` was tested, and the growth was 55.9%. `COc1ccc(/C(=C2\O[C@@H]([C@H]3COC(C)(C)O3)[C@H]3OC(C)(C)O[C@@H]23)c2cc(OC)c(OC)c(OC)c2)cc1O` was tested, and the growth was 72.3%. For `CS(=O)(=O)Nc1ccc(Nc2c3ccccc3nc3cc([N+](=O)[O-])ccc23)cc1`, the growth was 1.7% (active). `CCN(CC)CCC(=O)Nc1cccc2c1C(=O)c1c(c(O)c3ccccc3c1O)C2=O` showed a growth of 62%. `COc1ccc(-c2nsc3c2NC(=O)CC3c2ccc(F)cc2)cc1` (stereo not drawn) was tested, and the growth was 59.5%. Compound `N=c1c2c(-c3ccccc3)c(-c3ccccc3)n(Cc3ccccc3)c2ncn1CCCO` has a growth of 45.7%. For `CC(C)(C#N)Nc1ccccc1`, the growth was 108%. `Cc1cc(O)c(C(C)(C)C)cc1Sc1cc(C(C)(C)C)c(O)cc1C` was tested, and the growth was 44.5%. For `CC/C(=C(/c1ccc(OCCN(C)C)cc1)c1ccc(OC(=O)CCCCC(=O)c2c(C)[nH]c(/C=C3\N=C(c4ccc[nH]4)C=C3OC)c2C)cc1)c1ccccc1`, the growth was 86.7%. Work on `C[N+](C)(C)c1ncnc2nc[nH]c12` yielded a growth of 93.8%. For `Cc1cc(N(CCCNc2ccnc3cc(Cl)ccc23)Cc2cccs2)nc(Cl)n1`, the growth was 25.3%. For `N#CCCN(NC(=O)OCc1ccccc1)C(=O)OCc1ccccc1`, the growth was 107%. In the case of `CSc1nn(-c2ccccc2)c2ncnc(Oc3ccccc3)c12`, the growth is reported as 101%. `CCCCOc1ccc(NC(=O)Nc2nnc(C)s2)cc1` was tested, and the growth was 96.8%. `O=C1OCC2=C1C(c1cccc(Br)c1)c1cc3c(cc1N2CCO)CCC3` (stereo not drawn) gave a growth of 21.1%.

The compounds below were run on NCI-H226 lung in the same assay as above. Settings: 10 µM.
For `Oc1[nH]c2ccc(Cl)cc2c1/C=c1/ccc2c(c1)N=C(c1cc(F)cc(F)c1)N=2`, the growth was 86.1%. In the case of `COc1ccc2c(c1)C(=O)c1c-2c(=O)n(CCCN(C)C)c2cc(OC)c(OC)cc12`, the growth is reported as 70.5%. Compound `CCCCCCCCCCCCCCCCN(C(C)c1ccccc1)S(=O)(=O)c1ccc(OC)c(N)c1` (stereo not drawn) has a growth of 108%. Work on `COc1ccc2c(c1)C(=O)c1c-2c(OCCN(C)C)nc2ccccc12` yielded a growth of 45.5%. `CO/N=C(/C(=O)NC1C(=O)N2C(C(=O)O)=C(COC(N)=O)CSC12)c1ccco1` (stereo not drawn) was tested, and the growth was 109%. In the case of `CC/C(=C(/c1ccc(OCCN(C)C)cc1)c1ccc(OC(=O)CCC(=O)c2c(C)[nH]c(/C=C3\N=C(c4ccc[nH]4)C=C3OC)c2C)cc1)c1ccccc1`, the growth is reported as 23.4%. In the case of `COc1ccc2c(c1)O/C(=C\c1ncc([N+](=O)[O-])n1C)C2=O`, the growth is reported as -42.3% (active). Work on `COc1ccc(/C=C2/CN(C(=O)c3ccccc3F)C/C(=C\c3ccc(OC)cc3)C2=O)cc1` yielded a growth of 57.8%. For `O=C(Nc1cccc(-n2cc(-c3ccncc3)c(-c3cc(O)cc(Cl)c3)n2)c1)c1ccc(N2CCOCC2)c(C(F)(F)F)c1`, the growth was 94.7%. In the case of `COc1ccc(/C=C2/CN(CCC#N)C/C(=C\c3ccc(OC)cc3)C2=O)cc1`, the growth is reported as -6.76% (active). In the case of `Nc1ncn([C@@H]2O[C@H](CO)[C@@H](O)[C@H]2O)c(=O)n1`, the growth is reported as 45.9%. In the case of `COc1cccc(C(=O)Nc2ccc(CN3CCc4nc5cc(OC)c(OC)cc5cc43)cc2)c1`, the growth is reported as 68.4%. Compound `CC(C)=CCc1cc(O)cc2c1OC(C=C(C)C)C1=C2C(=O)C2=C(C1=O)S(=O)(=O)CCN2` (stereo not drawn) has a growth of 59.8%. In the case of `N=C(N)c1ccc(-c2ccc(-c3ccccc3)o2)nc1`, the growth is reported as 90.4%. Work on `COc1ccc2nc3cc(Cl)ccc3c(NCCNCC(C)O)c2c1` (stereo not drawn) yielded a growth of 67.9%. `N#CCCN1C/C(=C/c2ccc(Br)cc2)C(=O)/C(=C/c2ccc(Br)cc2)C1` was tested, and the growth was -77.6% (active). `O=C(Nc1ccncc1)C(=O)c1cn(S(=O)(=O)c2cccc3ccccc23)c2ccccc12` gave a growth of 76.8%. `CCn1cc(C(=O)O)c(=O)c2cnc(N3CCCC3)nc21` showed a growth of 94.5%. `Cc1ccc(NC(=O)Nc2c(Cl)cccc2Cl)cn1` gave a growth of 140%. For `Cc1ccc(NC(=O)CSc2nc3ccccc3c(=O)n2CCc2ccccc2)c(C(=O)O)c1`, the growth was 101%. Compound `O=C(Nc1ccccc1)Nc1cccc(-n2cc(-c3ccncc3)c(-c3ccc(O)c(Cl)c3)n2)c1` has a growth of 93.8%. For `COc1ccc(-c2nc(-c3nc4ccc(OC)cc4[nH]3)cc3c2[nH]c2ccccc23)cc1`, the growth was 65.3%. With `COc1ccc(-c2nc(-c3nc4cc(Cl)c(Cl)cc4[nH]3)c3ccccn23)cc1` the growth was 44.5%. `COc1ccc(/C=C2/CN(C(=O)c3ccc(C)cc3)C/C(=C\c3ccc(OC)cc3)C2=O)cc1` showed a growth of 82.1%. With `COc1cc(-c2cc(/C=C/C(=O)c3ccc(F)c(F)c3)[nH]n2)cc(OC)c1OC` the growth was 65.6%. `COc1ccc(/C(=C2\O[C@@H]([C@H]3COC(C)(C)O3)[C@H]3OC(C)(C)O[C@@H]23)c2cc(OC)c(OC)c(OC)c2)cc1O` showed a growth of 108%. In the case of `CS(=O)(=O)Nc1ccc(Nc2c3ccccc3nc3cc([N+](=O)[O-])ccc23)cc1`, the growth is reported as 0.761% (active). With `CCN(CC)CCC(=O)Nc1cccc2c1C(=O)c1c(c(O)c3ccccc3c1O)C2=O` the growth was 29%. For `COc1ccc(-c2nsc3c2NC(=O)CC3c2ccc(F)cc2)cc1` (stereo not drawn), the growth was 75.2%. Work on `N=c1c2c(-c3ccccc3)c(-c3ccccc3)n(Cc3ccccc3)c2ncn1CCCO` yielded a growth of 46.1%. `CC(C)(C#N)Nc1ccccc1` showed a growth of 95.8%. `Cc1cc(O)c(C(C)(C)C)cc1Sc1cc(C(C)(C)C)c(O)cc1C` showed a growth of 84.3%. `CC/C(=C(/c1ccc(OCCN(C)C)cc1)c1ccc(OC(=O)CCCCC(=O)c2c(C)[nH]c(/C=C3\N=C(c4ccc[nH]4)C=C3OC)c2C)cc1)c1ccccc1` gave a growth of 54.4%. Compound `C[N+](C)(C)c1ncnc2nc[nH]c12` has a growth of 99.1%. Compound `Cc1cc(N(CCCNc2ccnc3cc(Cl)ccc23)Cc2cccs2)nc(Cl)n1` has a growth of 52.5%. For `N#CCCN(NC(=O)OCc1ccccc1)C(=O)OCc1ccccc1`, the growth was 115%. Compound `CSc1nn(-c2ccccc2)c2ncnc(Oc3ccccc3)c12` has a growth of 90.6%. With `CCCCOc1ccc(NC(=O)Nc2nnc(C)s2)cc1` the growth was 101%. For `O=C1OCC2=C1C(c1cccc(Br)c1)c1cc3c(cc1N2CCO)CCC3` (stereo not drawn), the growth was -15.7% (active).
